The list is not random: actives were taken first. Their share in the collection is about 6.2%.
Gal4-VP16 FLuc = Gal4-VP16 reporter inhibition counter-screen; 3.5% of 310,000 active; AID 2546; Potency, µM (series often up to 53.6 µM), hits mostly inhibitors; Drosophila S2 Gal4-VP16 UAS-luciferase, luminescence, 20 h;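 note: Gal4-VP16 expression switched on by copper sulfate through the metallothionein promoter; nearly all actives have a fitted effect of over 50% in size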
Luc counter = Kinase-Glo luciferase inhibition (counter-screen) | Potency, µM (doses to about 38.3 µM), hits mostly inhibitors | Kinase-Glo luciferase, ATP luminescence, 8 min | 0.28% of 200,000 active; note: nearly all actives have a fitted effect of over 60% in size
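Recombinant Kinase-Glo luciferase, 10 uM ATP (linear range), luciferin; imidazole pH 7.2 / KCl / MgCl2 / Tween / BSA buffer; 8 min RT; luminescence.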
RORg inh = inhibitors of mouse ROR gamma transcriptional activity; P51450; Drosophila S2 Gal4-RORgamma UAS-luciferase reporter, 20 h; Potency, µM (series often up to 53.6 µM), usual class: inhibitors; 5.4% of 310,000 active; AID 2551; note: nearly all actives have a fitted effect of over 60% in size
Target sequence (P51450 whole entry, looked up, the tested form may be a part): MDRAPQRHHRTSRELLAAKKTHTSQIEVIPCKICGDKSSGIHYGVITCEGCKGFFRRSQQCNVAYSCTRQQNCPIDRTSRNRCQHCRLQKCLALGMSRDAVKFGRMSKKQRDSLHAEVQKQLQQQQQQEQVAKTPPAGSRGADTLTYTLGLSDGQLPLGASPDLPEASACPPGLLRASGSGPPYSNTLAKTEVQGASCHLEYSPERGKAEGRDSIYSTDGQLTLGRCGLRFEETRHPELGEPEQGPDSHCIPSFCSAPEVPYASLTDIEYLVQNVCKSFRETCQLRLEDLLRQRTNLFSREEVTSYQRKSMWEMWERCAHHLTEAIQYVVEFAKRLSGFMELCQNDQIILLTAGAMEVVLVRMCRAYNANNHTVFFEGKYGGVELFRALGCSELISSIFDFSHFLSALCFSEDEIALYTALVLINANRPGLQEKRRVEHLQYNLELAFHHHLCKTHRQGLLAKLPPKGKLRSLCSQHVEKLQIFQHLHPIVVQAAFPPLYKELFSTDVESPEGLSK
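Drosophila S2 cells stably expressing Gal4-DBD/mouse RORγ fusion under metallothionein promoter plus UAS-luciferase; compound 1 h, then 700 uM CuSO4 induction for 20 h at ambient temperature; inhibition read as reduced luminescence.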
Large screens that a line does not name were inactive. Calls come from the whole dose curve; as a rule, active = well fitted curve in the direction sought with a large enough effect; inconclusive = small, poorly fitted or top-dose-only effect, or another doubt; inactive = no such curve, though single readings can be large; an effect the other way counts as inactive or inconclusive.

COC(=O)CSc1nc(NC#N)nc(NC(C)C)n1	none
Cn1c(SCC(=O)c2ccccc2)nnc1-c1ccncc1	none
Cc1cc(Cl)n2c(nc3ccccc32)c1C#N	Gal4-VP16 FLuc inconclusive, RORg inh 3.16µM
CCOc1ccccc1CNc1nnnn1C	none (no result: Luc counter)
COc1ncc2nc(-c3cccs3)c(=O)n(Cc3cccs3)c2n1	none (no result: Luc counter)
C=CCn1nc([N+](=O)[O-])nc1Sc1cccc2cccnc12	Gal4-VP16 FLuc inconclusive, RORg inh 8.9µM
COc1ccc(CCN2C(=O)c3ccccc3NC2c2cc(Cl)c(O)c(OC)c2)cc1 (stereo unspecified)	none (no result: Luc counter)
FC(F)(F)c1cnc(NNC(=S)Nc2ccccc2Cl)c(Cl)c1	Gal4-VP16 FLuc 10µM, RORg inh inconclusive (no result: Luc counter)
C[C@@]12CCc3occc3[C@H]1CC[C@@]13C[C@@H](CC[C@H]12)[C@@](O)(CO)C3	none (no result: Luc counter)
Cc1ccnc(NC(=O)c2ccc(S(=O)(=O)c3ccccc3)cc2)c1	none
O=C(N/N=C/C=C/c1ccc([N+](=O)[O-])cc1)c1cccs1	Gal4-VP16 FLuc inconclusive, RORg inh 3.98µM
COc1cccc(/C=N/NC(N)=S)c1OS(=O)(=O)c1ccccc1	Gal4-VP16 FLuc inconclusive, RORg inh inconclusive
O=C(Cc1cccc2ccccc12)NNC(=O)c1ccc(Br)o1	none (no result: Luc counter)
O=C(CCCC(=O)Nc1cccc(Br)c1)N/N=C/c1cc([N+](=O)[O-])ccc1O	Gal4-VP16 FLuc 10µM, RORg inh inconclusive (no result: Luc counter)
CCc1c(O)c2c(c(O)c1C(C)=O)C(=O)c1c(cc(O)c(C(=O)O)c1C(=O)O)C2=O	none (no result: Gal4-VP16 FLuc, RORg inh)
CCN(CC)S(=O)(=O)c1ccc(-c2nnc3sc4cccc(C)c4n23)cc1	RORg inh 2.2µM
C/C(Nc1ccccc1)=C(/C#N)C(N)=O	RORg inh inconclusive
CCc1ccc(/C=C\C(=O)N2CCc3ccccc3C2)cc1	Gal4-VP16 FLuc inconclusive, RORg inh 10µM
CCCOc1ccc(CCc2n[nH]c(=S)n2Cc2ccccc2)cc1	Gal4-VP16 FLuc 1.3µM, RORg inh 2µM
Cc1cccc(N=C2NN=C(c3ccc4c(c3)OCCO4)CS2)c1	Gal4-VP16 FLuc inconclusive, RORg inh 7.9µM
COc1ccc(-n2ncc3c(N4CCN(c5cccc(C)c5C)CC4)ncnc32)cc1	none (no result: Luc counter)
COc1ccc(/C(C)=N/NS(=O)(=O)c2cc(C)ccc2C)c(OC)c1	none
CC(C)Oc1ccc2c(=O)c(-c3ccccc3)coc2c1	Gal4-VP16 FLuc inconclusive
COc1ccccc1N/C=C/c1onc(C)c1[N+](=O)[O-]	Gal4-VP16 FLuc inconclusive, Luc counter 11.2µM, RORg inh 11.2µM
CN(C)c1ccc(/C=N/NC(=O)c2ccc(Cl)cc2)cc1	RORg inh 8.91µM
Cc1[nH]n(-c2ccccc2)c(=O)c1C(=O)c1ccc([N+](=O)[O-])cc1	none
CCOc1ccc(NC(=O)Cn2nnc(C(=O)NCc3cccs3)c2N)cc1	none (no result: Luc counter)
COc1ccc(C2C(Oc3ccccc3)C(=O)N2c2cc(C)ccc2C)cc1OC (stereo unspecified)	none
CCOC(=O)C1=C(C)NC(=S)NC1c1ccco1 (stereo unspecified)	none (no result: Luc counter)
CC1=C(c2ccccc2)SC2=NCCN21	none (no result: Luc counter)
CN(C)S(=O)(=O)c1cccc(NC(=S)N/N=C/c2cc(Br)ccc2O)c1	none (no result: Luc counter)
O=C(Nc1cccc(NC(=O)c2cccs2)c1)c1ccc(F)cc1	none (no result: Luc counter)
COc1ccc(/C=C2/Sc3ccc(C(=O)NCCN4CCCCCC4)cc3NC2=O)cc1	Gal4-VP16 FLuc 20µM, RORg inh inconclusive (no result: Luc counter)
C=CCN(c1ccccc1)S(=O)(=O)c1ccc(Cl)c(C(=O)OCC(=O)c2[nH]c(C)c(C(C)=O)c2C)c1	RORg inh inconclusive
CCOC(=O)C1=C(C)NC(=S)NC1c1ccc(-c2ccc(Cl)cc2)o1 (stereo unspecified)	Gal4-VP16 FLuc 6.3µM, RORg inh 2.5µM
COCCNC(=O)C(=O)NNC(=O)CCc1ccccc1	none
Cc1cc(C(=O)N/N=C/C=C/c2ccccc2[N+](=O)[O-])c(C)o1	Gal4-VP16 FLuc inconclusive, RORg inh inconclusive
Fc1cccc2sc(N3CCCCC3)nc12	Gal4-VP16 FLuc inconclusive, RORg inh inconclusive
COc1ccc(C(=O)CSc2nnc(CCc3ccccc3)n2-c2ccccc2)cc1	Gal4-VP16 FLuc inconclusive, RORg inh 16µM (no result: Luc counter)
O=C(/C=C/c1c(F)cccc1Cl)N1CCc2ccccc2C1	RORg inh 0.398µM (no result: Luc counter)
COc1ccccc1CNC(=S)Nc1cc(C)ccc1C	Gal4-VP16 FLuc inconclusive, RORg inh 3.2µM
C/C(CC(=O)NCC(C)C)=N\NC(=O)COc1cc(C)c(Br)cc1Br	none
O=C(COc1ccc(Cl)cc1)Nc1ccc(NC(=O)c2ccco2)cc1	none (no result: Luc counter)
NNC(=O)c1ccc(N2CCc3ccccc32)c([N+](=O)[O-])c1	RORg inh inconclusive
NNC(=S)NCc1ccco1	Gal4-VP16 FLuc inconclusive, RORg inh 7.08µM (no result: Luc counter)
Nc1ccc(O)c(-c2nc3ccccc3s2)c1	RORg inh inconclusive
COc1ccc(S(=O)(=O)NC2CCCC2)cc1Cl	none (no result: Luc counter)
COc1ccccc1Oc1ccc(N2CC(C(=O)OCC(=O)c3ccccc3)CC2=O)cc1 (stereo unspecified)	none (no result: Luc counter)
C/C(CC(=O)Nc1cc(C)ccn1)=N\NC(=O)c1ccccc1C	Gal4-VP16 FLuc inconclusive, RORg inh 8.9µM
O=C(NCc1cccnc1)c1cc2nc(-c3cccs3)cc(C(F)(F)Cl)n2n1	none
Cc1[nH]c2ccc(-c3n[nH]c(=S)n3-c3ccccc3)cc2c1C	Gal4-VP16 FLuc inconclusive, RORg inh 7.94µM
CCS(=O)(=O)N1CCC(C(=O)Nc2ccc(C(C)=O)cc2)CC1	none (no result: Luc counter)
CCOC(=O)C(C)/C(C)=N/NC(N)=S (stereo unspecified)	Gal4-VP16 FLuc 1.3µM, RORg inh 0.71µM
COc1ccc(/C=C(/NC(=O)c2ccco2)C(=O)N2CCOCC2)cc1	none (no result: Luc counter)
CC(C)CNC(=O)/C=C/c1cccs1	none
COCCNC(=O)C(c1ccc(C)cc1)N(Cc1ccco1)C(=O)CCC(=O)Nc1ccccn1 (stereo unspecified)	none (no result: Luc counter)
CC(C)Cn1c2c(c(O)c(C(=O)Nc3ncccc3O)c1=O)CCCC2	Gal4-VP16 FLuc 14µM, RORg inh inconclusive
C=COC(=O)/C=C/C	none (no result: Luc counter)
O=C(c1ccncc1)N1CCC2(CCCN(c3ccccc3)C2)CC1	none
COc1ccc(C(C#N)c2nc3ccccc3nc2Cl)cc1 (stereo unspecified)	RORg inh inconclusive (no result: Luc counter)
O=C(COc1ccc2ccc(=O)oc2c1)Nc1nccs1	none (no result: Luc counter)
Cc1ccc(NC(=O)CCN2CC(C)OC(C)C2)cc1C (stereo unspecified)	none (no result: Luc counter)
CC1=NN(c2ccccc2)C(=O)C1C(=O)c1cc([N+](=O)[O-])cc([N+](=O)[O-])c1 (stereo unspecified)	Gal4-VP16 FLuc inconclusive
CCCc1cc(C(=O)NNC(=S)NCc2ccccc2)cs1	Gal4-VP16 FLuc inconclusive, RORg inh 4.5µM
Oc1ccc2ccccc2c1N=Nc1ccccc1F	none (no result: Luc counter)
O=C(c1cnccn1)N1CCC2(CC1)CN(c1ccncc1)C2	none
O=[N+]([O-])c1ccc(Cl)c(S(=O)(=O)Nc2ccc(S(=O)(=O)N3CCOCC3)cc2)c1	none (no result: Luc counter)
NC(=S)Nc1cc2ccccc2c2ccccc12	Gal4-VP16 FLuc inconclusive, RORg inh 11µM
COc1ccc(C(=O)NNC(=S)NC(=O)c2ccc(Br)o2)cc1OC	none
COc1ccccc1NC(=S)NCCSc1ccc(Cl)cc1	Gal4-VP16 FLuc inconclusive, RORg inh 18µM
